A number with no mark means an inactive call. Records with an inconclusive call do not appear. A call without a number means that no potency is given here. Calls of active or inactive are those of the source. Calls come from the whole dose curve; as a rule, active = well fitted curve in the direction sought with a large enough effect in the repeat runs; inconclusive = weak or mixed curves; inactive = no such curve, though single readings can be large; an effect the other way counts as inactive or inconclusive.
Key:
[1] = A CellTox Green Cytotoxicity Assay to monitor cytotoxicity in HEK293 cells - 32 hour (AID 1224881); note: nearly all actives have a fitted effect of over 40% in size
How it was run: (§1)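 Cytotoxicity was tracked continuously in HEK293 cells by a DNA-binding dye excluded from viable cells. Compounds were transferred in DMSO 5 h after seeding; fluorescence was recorded at intervals up to 40 h.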

[2] = A CellTox Green Cytotoxicity Assay to monitor cytotoxicity in HepG2 cells - 0 hour (AID 1224882); note: nearly all actives have a fitted effect of over 35% in size
How it was run: (§2)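 Real-time, homogeneous cytotoxicity readout: dead-cell DNA staining by CellTox Green in HepG2 monolayers, fluorescence measured at timed intervals up to 40 h of continuous compound exposure.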

[3] = A CellTox Green Cytotoxicity Assay to monitor cytotoxicity in HepG2 cells - 32 hour (AID 1224883); note: nearly all actives have a fitted effect of over 50% in size; note: potency is the fitted concentration of half-maximal effect
How it was run: as §2

[4] = A CellTox Green Cytotoxicity Assay to monitor cytotoxicity in HEK293 cells - 8 hour (AID 1224884); note: nearly all actives have a fitted effect of over 35% in size
How it was run: as §1

[5] = qHTS RealTime-Glo MT Cell Viability Assay in HepG2 cells - 16 hour (AID 1224885); note: nearly all actives have a fitted effect of over 50% in size
How it was run: (§3)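 Viability was tracked continuously by NanoLuc luminescence from prosubstrate reduced by living HepG2 cells, at successive time points over 40 h of compound exposure. Cells with reagent were preincubated 5 h at 37 °C before compound addition.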

[6] = A CellTox Green Cytotoxicity Assay to monitor cytotoxicity in HEK293 cells - 16 hour (AID 1224888); note: nearly all actives have a fitted effect of over 35% in size
How it was run: as §1

[7] = qHTS RealTime-Glo MT Cell Viability Assay in HepG2 cells - 0 hour (AID 1224889); note: nearly all actives have a fitted effect of over 50% in size
How it was run: as §3

[8] = A CellTox Green Cytotoxicity Assay to monitor cytotoxicity in HepG2 cells - 8 hour (AID 1224890); note: nearly all actives have a fitted effect of over 45% in size
How it was run: as §2

[9] = qHTS RealTime-Glo MT Cell Viability Assay in HEK293 cells - 24 hour (AID 1224886); note: nearly all actives have a fitted effect of over 50% in size; note: potency is the fitted concentration of half-maximal effect; for activity change, negative = cytotoxicity: top concentration of the series differs between compounds
How it was run: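 Viability tracked continuously by luminescence as live cells reduce a prosubstrate for NanoLuc; HEK293 cells preincubated 5 h, compound-treated at 37 C, and read at 0, 8, 16, 24, 32 and 40 h.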

[10] = qHTS RealTime-Glo MT Cell Viability Assay in HEK293 cells - 8 hour (AID 1224887); note: nearly all actives have a fitted effect of over 50% in size; note: potency is the fitted concentration of half-maximal effect; for activity change, negative = cytotoxicity: top concentration of the series differs between compounds
How it was run: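 Nonlytic bioluminescent viability monitoring. HEK293 at 600 cells/well with reagent; 5 h settle; compound transfer by pintool; plates held at 37 C and read at set time points.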

CCCCN(CCCC)C(=S)SSC(=S)N(CCCC)CCCC
Potency [1]: inactive
Potency [2]: inactive
Potency [3]: inactive
Potency [4]: inactive
Potency [5]: inactive
Potency [6]: inactive
Potency [7]: inactive
Potency [8]: inactive

CC[C@@H]([C@H](C)O)n1ncn(-c2ccc(N3CCN(c4ccc(OC[C@@H]5CO[C@@](Cn6cncn6)(c6ccc(F)cc6F)C5)cc4)CC3)cc2)c1=O
Potency [1]: inactive
Potency [2]: inactive
Potency [3]: inactive
Potency [4]: inactive
Potency [9]: 2.68 µM (active)
Potency [10]: 6.01 µM (active)
Potency [6]: inactive
Potency [7]: inactive
Potency [8]: inactive

CCOc1cc(N)c(Cl)cc1C(=O)NCC1CN(Cc2ccc(F)cc2)CCO1 (stereo unspecified)
Potency [1]: inactive
Potency [2]: inactive
Potency [3]: inactive
Potency [4]: inactive
Potency [9]: 15.1 µM (active)
Potency [10]: 19 µM (active)
Potency [6]: inactive
Potency [8]: inactive

C=CCCCCCCCCCCCCCCCC
cytotoxicity [2]: -13.6% [at 6.97 µM]
cytotoxicity increase [3]: -20.4% [at 6.97 µM]
cytotoxicity increase [4]: -6.36% [at 6.97 µM]
activity change, negative = cytotoxic [5]: -8.12% [at 6.97 µM]
activity change, negative = cytotoxicity [10]: -0.881% [at 6.97 µM]
activity change [6]: -0.39% [at 6.97 µM, active compounds read high]
activity change, negative = cytotoxicity [7]: -21.4% [at 6.97 µM]
cytotoxicity increase [8]: -16.6% [at 6.97 µM]

CO[C@H]1C=CO[C@@]2(C)Oc3c(C)c(O)c4c(O)c(c5c(c4c3C2=O)=NC2(CCN(CC(C)C)CC2)N=5)NC(=O)/C(C)=C\C=C/[C@H](C)[C@H](O)[C@@H](C)[C@@H](O)[C@@H](C)[C@H](OC(C)=O)[C@@H]1C
Potency [2]: inactive
Potency [3]: 47.9 µM (active)
Potency [4]: inactive
Potency [9]: 38.1 µM (active)
Potency [6]: inactive
Potency [7]: inactive
Potency [8]: inactive

CCC(Cc1ccccc1)(C(=O)c1ccc(N2CCOCC2)cc1)N(C)C (stereo unspecified)
Potency [2]: inactive
Potency [3]: inactive
Potency [4]: inactive
Potency [5]: inactive
Potency [6]: inactive
Potency [7]: inactive
Potency [8]: inactive

CN(C)CCOC1=Cc2ccccc2Sc2ccc(Cl)cc21
Potency [2]: inactive
Potency [3]: 23.9 µM (active)
Potency [4]: inactive
Potency [9]: inactive
Potency [6]: inactive
Potency [8]: inactive

CCCCCCCCCCCC(=O)[O][Sn]([CH2]CCC)([CH2]CCC)[O]C(=O)CCCCCCCCCCC
Potency [2]: inactive
Potency [3]: 19 µM (active)
Potency [4]: inactive
Potency [9]: 7.56 µM (active)
Potency [6]: inactive
Potency [7]: inactive
Potency [8]: inactive

O=C(N[C@@H](c1ccccc1)[C@@H]1CCCCN1)c1cccc(C(F)(F)F)c1Cl
Potency [2]: inactive
Potency [4]: inactive
Potency [9]: 24.5 µM (active)
Potency [6]: inactive
Potency [7]: inactive
Potency [8]: inactive

CCN(Cc1cccc(S(=O)(=O)O)c1)c1ccc(C(=C2C=CC(=[N+](CC)Cc3cccc(S(=O)(=O)[O-])c3)C=C2)c2ccccc2)cc1
Potency [2]: inactive
Potency [3]: inactive
Potency [4]: inactive
Potency [5]: inactive
Potency [6]: inactive
Potency [8]: inactive

Nc1nccs1
Potency [2]: inactive
Potency [3]: inactive
Potency [5]: inactive
Potency [9]: inactive
Potency [10]: inactive
Potency [7]: inactive
Potency [8]: inactive

O=c1[nH]c2ccc(S(=O)CCN3CCC(Cc4ccc(F)cc4)CC3)cc2o1 (stereo unspecified)
Potency [2]: inactive
Potency [3]: inactive
Potency [4]: inactive
Potency [5]: inactive
Potency [6]: inactive
Potency [8]: inactive

CC1=CC(O)CC(C)(C)C1 (stereo unspecified)
Potency [2]: inactive
Potency [3]: inactive
Potency [4]: inactive
Potency [5]: inactive
Potency [6]: inactive
Potency [7]: inactive
Potency [8]: inactive

C[C@@H]1C[C@H]2[C@@H]3CCC4=CC(=O)C=C[C@]4(C)[C@@]3(F)[C@@H](O)C[C@]2(C)[C@H]1C(=O)CO
Potency [2]: inactive
Potency [3]: inactive
Potency [4]: inactive
Potency [5]: inactive
Potency [9]: inactive
Potency [6]: inactive
Potency [8]: inactive

CC1=C(/C=C/C(C)=C\C=C\C(C)=C\C(=O)O)C(C)(C)CCC1
Potency [2]: inactive
Potency [4]: inactive
Potency [9]: inactive
Potency [6]: inactive
Potency [7]: inactive
Potency [8]: inactive

CN1CCN(CCCN2c3ccccc3Sc3ccc(S(=O)(=O)N(C)C)cc32)CC1
Potency [2]: inactive
Potency [3]: 26.8 µM (active)
Potency [4]: inactive
Potency [6]: inactive

Oc1ccc(Nc2ccccc2)cc1
Potency [2]: inactive
Potency [3]: inactive
Potency [4]: inactive
Potency [9]: 21.9 µM (active)
Potency [10]: 17.4 µM (active)
Potency [6]: inactive
Potency [8]: inactive

CC(=O)[C@H]1CC[C@H]2[C@@H]3C=CC4=CC(=O)CC[C@@]4(C)[C@@H]3CC[C@]12C
Potency [2]: inactive
Potency [3]: inactive
Potency [4]: inactive
Potency [5]: inactive
Potency [10]: inactive
Potency [6]: inactive
Potency [7]: inactive
Potency [8]: inactive

NC(=O)N(O)[C@@H]1COc2cc(OCc3ccccc3)ccc21
Potency [2]: inactive
Potency [4]: inactive
Potency [5]: inactive
Potency [9]: inactive
Potency [10]: inactive
Potency [6]: inactive
Potency [7]: inactive
Potency [8]: inactive

CC(C)(C)CC(C)(C)c1ccc(OCCO)cc1
Potency [2]: inactive
Potency [3]: inactive
Potency [5]: inactive
Potency [9]: 5.46 µM (active)
Potency [10]: 7.72 µM (active)
Potency [8]: inactive

COCCOC
Potency [2]: inactive
Potency [3]: inactive
Potency [4]: inactive
Potency [5]: inactive
Potency [9]: 0.74 µM (active)
Potency [6]: inactive
Potency [7]: inactive
Potency [8]: inactive

From PubChem BioAssay (Tox21)
